M1 PAM: potentiates human M1 receptor response to acetylcholine | 360,000 compounds, 0.088% hits | CHO-K1 hM1, Fluo-8 calcium fluorescence, ACh EC20; 0% = ACh EC20, 100% = maximal ACh | activation, % at 3 µM | AID 588819 | P11229; in the data active = activation above about 19%, passing the limit was not always enough
Target sequence (P11229 whole entry, looked up): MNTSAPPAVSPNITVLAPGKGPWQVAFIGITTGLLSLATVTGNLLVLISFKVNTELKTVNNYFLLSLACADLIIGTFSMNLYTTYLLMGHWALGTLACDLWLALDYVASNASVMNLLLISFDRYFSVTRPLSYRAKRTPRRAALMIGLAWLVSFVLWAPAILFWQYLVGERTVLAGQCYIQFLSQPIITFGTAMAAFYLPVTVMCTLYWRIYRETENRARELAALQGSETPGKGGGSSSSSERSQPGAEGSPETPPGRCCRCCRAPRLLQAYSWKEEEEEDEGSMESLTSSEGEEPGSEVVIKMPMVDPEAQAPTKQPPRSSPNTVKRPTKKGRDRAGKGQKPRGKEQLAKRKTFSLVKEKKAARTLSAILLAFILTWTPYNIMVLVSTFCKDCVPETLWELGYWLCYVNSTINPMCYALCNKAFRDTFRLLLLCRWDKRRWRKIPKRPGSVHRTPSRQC
M1 antag: blocks human M1 muscarinic receptor; P11229; CHO-K1 hM1, Fluo-8 calcium fluorescence, ACh EC80 antagonist; inhibition, % at 3 µM; 360,000 compounds, 1.3% hits; AID 588852;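 active = percent inhibition above its own plate's cutoff, namely the mean of that plate's compound wells plus 3 SD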;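 also: peak over basal fluorescence ratio during 140 s after agonist addition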
CHO-K1 Ca antag: counter-screen for M1 antagonists: effect in parental CHO-K1 cells; AID 602250; 360,000 compounds, 0.6% hits; inhibition, % at 3 µM; ATP-induced calcium, Fluo-8 fluorescence;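 active = inhibition above a per-plate cutoff, the plate's mean sample inhibition plus 3 SD, cut at about 24% in these data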
CHO-K1 Ca PAM: M1 PAM counterscreen hit in parental CHO-K1 cells. ATP EC20, Fluo-8 calcium fluorescence; 0% at ATP EC20, 100% at ATP max. 360,000 compounds, 0.02% hits. activation, % at 3 µM;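 active = activation above the run cutoff, the mean activation of all test compounds plus 3 SD, cut at about 40% in these data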;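 also: peak over basal fluorescence ratio in a 140 s read after ATP addition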
CHRM1 agonist: human M1 muscarinic receptor agonism | CHO-K1 hM1, Fluo-8 calcium fluorescence, agonist mode; 0% DMSO, 100% acetylcholine EC100 | activation, % at 3 µM | 360,000 compounds, 0.33% hits | P11229;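 active = activation above the run's mean compound activation plus 3 SD, cut at about 16% in these data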;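 also: peak over basal fluorescence ratio within a 140 s kinetic read after compound addition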
CHO-K1 Ca ag: nonselective activator or artifact in parental CHO-K1 cells | 360,000 compounds, 0.48% hits | Fluo-8 calcium fluorescence; scaled to maximal ATP response, vehicle zero | activation, % at 3 µM | AID 602248; in the data active = activation above about 15%;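 also: untransfected CHO-K1 host cells lacking M1 receptor as counterscreen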
Large screens that a line does not name were inactive. This is a sample that favours compounds with a hit; in the whole collection about 2.4% have one here.

CCOC(=O)c1ccc(N=C2C(=S)N(c3ccc(C(=O)OCC)cc3)C(=N)N2/N=C/c2ccccc2)cc1	M1 antag 99
O=C(NC1CC2CCCC(C1)N2C(=S)Nc1ccccc1Cl)C1CC1 (stereo not drawn)	none
CCCCCC(=O)NC(=S)Nc1ccc(N2CCCCC2)c(Cl)c1	none
Cc1ccccc1-c1cc(C(=O)NCc2cccc(C(F)(F)F)c2)nn1CC1CC(c2cccc([N+](=O)[O-])c2)=NO1 (stereo not drawn)	none
CC1(C)CC(NC(=S)NC(=O)c2cc(Br)ccc2Cl)CC(C)(C)N1	CHRM1 agonist 21.9
CCOC(=O)N1CCC(N2CCCC(C(=O)c3cccc(OC)c3)C2)CC1 (stereo not drawn)	M1 antag 54
O=[N+]([O-])c1cc(S(=O)(=O)NCCCN2CCOCC2)ccc1Cl	none
CC(C)N(Cc1nccn1C)C(=O)c1ccc2oc(Cc3ccccc3)nc2c1	none
CCSc1ncc(CO)c(N)n1	none
O=C(Nc1cccc(S(=O)(=O)N2CCCC2)c1)c1cc(S(=O)(=O)N2CCOCC2)ccc1F	none
CCc1c(C#N)c(SCCC(=O)Nc2cccc(OC)c2)nc2c1C(=O)CC(C)(C)C2	none
CCN1CCN(c2oc(-c3ccccc3)nc2S(=O)(=O)c2ccc(C)cc2)CC1	none
CC(Oc1ccccc1)C(=O)OCC(=O)Nc1sccc1C(N)=O (stereo not drawn)	M1 antag 40
CCN1CCN(C2=C(Cl)C(=O)N(Cc3ccccc3)C2=O)CC1	M1 antag 77.7
CCN(CC)S(=O)(=O)c1cccc(NC2=NCCCCC2)c1	M1 antag 26.8
CSc1ccc(CN(C)C(=O)C(Cc2ccccc2)NC(=O)c2ccccc2)cc1 (stereo not drawn)	M1 antag 44.0
NCC(c1ccc(Cl)cc1Cl)c1c[nH]c2ccccc12 (stereo not drawn)	CHO-K1 Ca antag 25, CHO-K1 Ca ag 15
CN1CCN(c2ccc(NC(=O)c3cccc(S(=O)(=O)N4CCCC4)c3)cc2)CC1	M1 antag 47
O=S(=O)(c1ccccc1F)N1CCN(c2nc(-c3cccnc3)nc3ccccc23)CC1	none
COc1ccc([C@H]2CC(=O)C=C(c3ccc(CNC(=O)OC(C)(C)C)cc3)C2)cc1	M1 antag 34
CC(C)Cc1ccc(C(C)C(=O)Nc2ccc(O)cc2)cc1 (stereo not drawn)	M1 antag 50, CHO-K1 Ca antag 34, CHRM1 agonist 54, CHO-K1 Ca ag 29
COc1ccc(C2=NN(C(=O)CSc3nccn3C)C(c3ccco3)C2)cc1 (stereo not drawn)	none
CCCCn1c(N)c(N(CC(C)C)C(=O)CSC(C)C(=O)Nc2cc(C)on2)c(=O)[nH]c1=O (stereo not drawn)	none
Cn1c(-c2ccncc2)nc2ccccc21	none
CC(=O)Nc1ccc(NC(=O)CC(NC(=O)c2ccccc2)c2ccccc2)cc1 (stereo not drawn)	none
O=C(N/N=C/c1ccncc1)c1cccc(S(=O)(=O)N2CCCC2)c1	none
Nc1ccc(C(=O)N/N=C/c2cn(Cc3ccccc3F)c3ccccc23)cc1	none
CCOC(=O)c1[nH]c2ccc(C)cc2c1N	none
CN(C)CC/C=C1/c2cc(F)ccc2Sc2ccc(Cl)cc21	M1 antag 99.4
COc1cc(C(C)=O)ccc1OCCN1CCC(Cc2ccccc2)CC1	M1 antag 45
CC(C)N(CC#CC(O)(c1ccccc1)c1ccccc1)C(C)C	M1 antag 100
CN(Cc1ccc(F)cc1)C(=O)C(Cc1ccccc1)NC(=O)c1ccccc1 (stereo not drawn)	none
COc1ncnc2c1ncn2CCCN1CCN(Cc2cccc3ccccc23)CC1	none
Cc1cc(C)cc(CN2CCC(Oc3ccc(C(=O)N4CCCC4)cc3)CC2)c1	none
CCOC(=O)c1ccc(NC(=O)CCc2nc(-c3ccccc3)no2)cc1	M1 antag 31
Cc1ccc(C(=O)N2CCSC2=S)cc1	CHO-K1 Ca antag 26
Cc1ccc(S(=O)(=O)N(C)C)cc1NC(=S)N(C)C1CCN(C)CC1	none
Cc1ccc(S(=O)(=O)N2C[C@@H]3[C@H]4CC[C@H](C4)[C@@H]3[C@@H](C)[C@@H]2C2CCCCC2=O)cc1 (stereo partly drawn)	none
Cc1ccccc1-n1c(SCC(=O)N2CCCC2)nnc1-c1ccccn1	M1 PAM 22
CCc1nc2c(OCc3ccc(F)c(F)c3)cccn2c1N(C)C(=O)C1CC1	M1 antag 25
Cc1ccc(NC(=O)c2ccc3nsnc3c2)c(Cl)c1	none
Cc1ccccc1NC(=O)c1ccc(CN2CCC(Cc3ccccc3)CC2)cc1	M1 antag 55
CCCCCc1ccc(OCCOCCn2c[n+](C)c3ccccc32)c(CCCCC)c1	M1 antag 79
C/C(=N\NC(=O)c1ccccc1)c1ccc(N2CCOCC2)cc1	none
O=C(CSc1nc2ccccc2o1)Nc1ccc(N2CCOCC2)c(Cl)c1	CHO-K1 Ca antag 28
Cc1ccccc1NC(=O)c1ccc(F)c(S(=O)(=O)N2CCCCC2)c1	CHO-K1 Ca ag 19
CCN(CC(=O)Nc1ccccc1C(F)(F)F)C(=O)c1cccc(N2C(=O)CCC2=O)c1	none
CC12CCC(=O)C=C1CCC1C2C(O)CC2(C)C1CCC2(O)C(=O)COC(=O)CCC1CCCC1 (stereo not drawn)	M1 antag 41.4
CC(C)CNC(=O)COC(=O)C1c2ccccc2Oc2ccccc21	none
Oc1ccc(Cl)cc1C=Nc1ccc2c3c(cccc13)CC2	CHO-K1 Ca antag 32, CHRM1 agonist 22, CHO-K1 Ca ag 44
Cc1ccccc1OCC(=O)Nc1ccccc1NC(=O)c1ccco1	none
CC(CN1C(C)CCCC1C)OC(=O)c1ccccc1F (stereo not drawn)	none
CC(C)(C)c1ccc(OCC(=O)N2CCCCCC2)c(Br)c1	none
CCC(Oc1ccccc1)C(=O)OCC(=O)Nc1sccc1C(N)=O (stereo not drawn)	CHO-K1 Ca ag 17
O=S(=O)(Nc1nc2ccccc2[nH]1)c1ccc2ccccc2c1	M1 antag 65
O=C(OC1CCOC1=O)c1ccc(Cl)c(S(=O)(=O)N2CCOCC2)c1 (stereo not drawn)	none
CSc1ccccc1C(=O)N1CCc2ccc(NC(=O)c3ccccn3)cc2C1	CHO-K1 Ca antag 25
CCN1CCN(c2nc(Nc3ccc(NC(C)=O)cc3)nc(Nc3ccc(NC(C)=O)cc3)n2)CC1	none
COc1ccc(CNC(=O)c2ccc(N(C)S(=O)(=O)c3ccc(C)cc3)cc2)cc1	CHO-K1 Ca antag 25.1
C=CCn1c(COc2ccccc2)nnc1SCc1ccc(C#N)cc1	none
CC1CCCN(c2ccc(C(=O)OCC(=O)N3c4ccccc4Sc4ccccc43)cc2[N+](=O)[O-])C1 (stereo not drawn)	M1 antag 34.6
COc1ccc(CC(=O)N2CCC(CCC(=O)Nc3ccccc3)CC2)cc1	CHO-K1 Ca antag 24
O=C(CNC1CC1)Nc1cc(C(F)(F)F)ccc1Cl	none
CCN(CC)CC(=O)NN=C(c1ccccc1)c1ccccc1	M1 antag 27
COc1ccc(CC(N)c2csc(NC(=O)c3cc(C(C)(C)C)nn3Cc3ccccc3)n2)cc1 (stereo not drawn)	none

Bioassay records as filed in PubChem.
